# Screening results: PubChem BioAssay, several laboratories
# Hits are enriched below; roughly 2% of the tested compounds scored in any of these assays.
# CCHF vOTU inh-1: blocks the CCHF virus ovarian tumor domain protease; CCHFV vOTU protease, Pep-AMC fluorescence; inhibition, % at 11.5 µM; 0.55% of 370,000 active; AID 651958
# PrPC surface inh: reduces human prion protein on the cell surface | AID 720596 | cell surface PrPC, TR-FRET read-out | inhibition, % at 13.8 µM | 0.43% of 370,000 active | P04156; in the data active = inhibition above about 24%
# PrP 5UTR inh: inhibition of PrP 5' UTR reporter expression; cell-based PrP 5' UTR mRNA reporter, plate reader; inhibition, % (concentration not given with the values); 0.35% of 340,000 active; AID 488862; in the data active = inhibition above about 52%
# BJeLR lethal: kills HRASV12-expressing BJeLR cells; 0.17% of 300,000 active; BJeLR (HRASV12) viability, CellTiter-Glo ATP luminescence, 48 h; AID 1554; inhibition, % (no concentration beside the values); in the data active = inhibition above about 50%; inconclusive = no clear call, values can overlap the other calls
# PfHsp40 rescue: restores yeast growth despite PfHsp40 toxicity. 0.68% of 340,000 active. S. cerevisiae expressing PfHsp40, growth rescue, ATP luminescence. growth rescue, % at 12.5 µM; in the data active = growth rescue above about 28%, passing the limit was not always enough; inconclusive = no clear call, values can overlap the other calls;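 note: yeast W303a lacking pdr1 and pdr3 grown in galactose medium; growth measured after three days at 30 °C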
# Y pestis TopoI: inhibitors of Yersinia pestis topoisomerase I. Y. pestis Topo-I cleavage product accumulation, plate reader. activity, % at 10 µM. 0.064% of 360,000 active. AID 504884; in the data active = activity above about 50%, passing the limit was not always enough; inconclusive = no clear call, values can overlap the other calls
# CCHF vOTU inh-2: confirmation of CCHF virus vOTU protease inhibitors; shares compounds with CCHF vOTU inh-1; Recombinant CCHFV vOTU, Pep-AMC fluorescence; inhibition, % at 11.5 µM; 17% of 1,900 active
# A number is an active result; – = inactive; ? = inconclusive; · = no result given; ! = a repeat was not active. Cut-off read from the data, not from the text of the source, unless noted: active = inhibition above about 30%; inactive = the rest.
SMILES,CCHF vOTU inh-1,PrPC surface inh,PrP 5UTR inh,BJeLR lethal,PfHsp40 rescue,Y pestis TopoI,CCHF vOTU inh-2
CCCCC[C@@H]1C=C(C(=O)O)[C@H](c2ccc(Cl)c(Cl)c2)N1S(=O)(=O)c1ccc(C)cc1,37,–,–,·,–,–,–
COC(=O)[C@]12C[C@H](CC(=O)N3CCC(c4ccccc4)CC3)C(=O)N(Cc3ccc(Cl)cc3Cl)C1=C[C@H](COCc1ccccc1)O[C@@H]2C,–,–,·,·,·,·,·
COc1cc2c(cc1OC)-c1c(OC)c(OC)cc3c1[C@H](C2)N(C)CC3,89,–,–,–,–,–,79
O=C(N/N=C/c1ccc[nH]1)c1cc2ccccc2cc1O,–,–,–,–,–,–,·
N#Cc1c(-c2cccs2)nc(SCC(=O)c2cccs2)[nH]c1=O,31,–,–,–,–,–,–
C=C1C(=O)C2=CC1CCC(=O)C1(C)CCC(OC(C)=O)C(C)(C)C1CC2O (stereo not given),–,–,–,·,–,–,·
CC(=O)N1CCc2cc(S(=O)(=O)NC3CCN(C(=O)C(C)(C)C)CC3)ccc21,–,–,·,·,·,·,·
CCC[C@@H](/C=C/C(=O)OC(C)(C)C)Sc1ccc(N)cc1,–,–,·,·,·,·,·
O=C(N/N=C/c1ccc(Br)o1)/C(=C/c1ccc([N+](=O)[O-])cc1)NC(=O)c1ccccc1,38,–,–,–,–,–,–
C[C@H](CO)N1C[C@H](C)[C@@H](CN(C)C(=O)NC2CCCC2)Oc2cc(Br)ccc2S1(=O)=O,30,–,·,·,·,–,–
O=C(NC(=S)Nc1ccccc1N1CCCC1)c1ccc(F)cc1,32,–,–,–,–,–,33
CCCc1nc(SCC(=O)Nc2nc3c(s2)CCCC3)c2ccccc2n1,–,–,–,–,–,–,·
O=C(NC1(O)C(=O)c2ccccc2C1=O)c1ccc(C(F)(F)F)cc1,81,–,·,–,·,–,35
CC1=C(/C=C/C(C)=C/C=C/C(C)=C/C(=O)Nc2ccc(O)cc2)C(C)(C)CCC1,34!,–,–,·,–,–,–
O=C1CCC(NC(=O)Cc2ccccc2)C(=O)N1 (stereo not given),–,–,·,·,·,·,·
CCOC(=O)Nc1sc(NS(=O)(=O)c2ccc(C)cc2)nc1C,30,–,–,–,–,–,–
Cc1ccc(NC(=O)C(c2ccccc2)N2CCN(CC(=O)N3CCOCC3)CC2)cc1 (stereo not given),34,–,–,·,–,–,–
CCNC(=O)OC[C@H]1O[C@H](C#Cc2ccc(C(C)(C)C)cc2)C=C[C@H]1OC(C)=O,–,–,·,·,·,·,·
CCOC(=O)c1ccc(Nc2ncnc3c2cnn3C)cc1,–,–,–,–,–,–,·
COC(=O)c1ccc(-c2nc3cc(Cl)c(N)cc3s2)cc1,43,–,–,–,–,–,–
CN1[C@@H](Cc2ccccc2)COc2cc(N3CCCC3)ccc2S1(=O)=O,–,–,·,·,·,·,·
CC(C)(C)CC(C)(C)NC(=O)Nc1cccc([N+](=O)[O-])c1,39,–,·,–,–,–,–
O=S(=O)(O)c1cc(Cl)cc(N=Nc2ccc(O)cc2O)c1O,31,–,–,·,58,–,–
COc1ccc(C(=O)N2CCN(C(=O)c3cc(OC)c(OC)c(OC)c3)CC2)cc1,–,–,–,–,–,–,·
Cc1cccc(Nc2nc(N)c([N+](=O)[O-])c(N3CCCC(C)C3)n2)c1 (stereo not given),31,–,–,–,166,–,–
SMILES,CCHF vOTU inh-1,PrPC surface inh,PrP 5UTR inh,BJeLR lethal,PfHsp40 rescue,Y pestis TopoI,CCHF vOTU inh-2
COc1cc([N+](=O)[O-])ccc1NC(=S)Nc1cccc(C(=O)O)c1,31,–,–,–,–,–,–
Cc1cccc(C(O)c2ncc(-c3cccc(C(F)(F)F)c3)[nH]2)c1C (stereo not given),44,–,·,·,·,–,–
Cc1nc2c(C(=O)NCCC(C)C)c[nH]n2c(=O)c1Cl,–,–,–,–,–,–,·
CNC(=O)c1ccccc1C1(O)c2ccccc2CCc2ccccc21,–,–,·,·,·,·,·
CCCC[n+]1ccn(C2=C([O-])c3ccccc3C(=O)/C2=N\S(=O)(=O)c2ccccc2)c1,58,–,–,–,–,–,54
Cc1cc(C(=O)N/N=C/c2c(C)[nH]n(-c3ccccc3)c2=O)n[nH]1,–,–,–,–,–,–,·
CCCCC(=Nc1ccc(N)cc1)C1=C(O)C(C(=O)OC)C(C)(C)CC1=O (stereo not given),92,–,–,–,–,–,–
COc1ccc(Cl)cc1NC(=O)C/C(C)=N/NC(=O)c1ccccc1Cl,–,–,–,–,–,–,·
CC1(C(=O)Nc2cccc(OC(F)(F)F)c2)Cc2c(-c3cccc(C(F)(F)F)c3)ccnc2O1 (stereo not given),40,–,·,·,·,–,–
COC(=O)[C@@]12C[C@@H](CC(=O)NCCCCc3ccccc3)C(=O)N(Cc3cccc4ccccc34)C1=CCC(C)(C)C2,30,–,·,·,·,·,–
CCOC(=O)C1=C(C(=O)OCC)C2N(Cc3ccc(C#N)cc3)c3ccccc3[C@@]23C[C@@H](C(=O)OC)N(S(=O)(=O)c2ccc(C#N)cc2)C3=N1 (stereo not given in full),–,–,·,·,·,·,·
CC(=O)c1ccc(NC(=O)C2=CC(c3ccco3)=NS(=O)(=O)N2C)cc1,33,–,–,–,–,–,–
O=C(Oc1c(CN2CCOCC2)cc(Cl)c2cccnc12)c1cccs1,–,–,–,–,–,–,·
C[C@@H]1CN([C@@H](C)CO)C(=O)CCCn2cc(nn2)CO[C@H]1CN(C)C(=O)Nc1ccc(C(F)(F)F)cc1,–,–,·,·,·,·,·
Cc1ccccc1CNC1CCC12CCC(c1ccccc1)CC2 (stereo not given),·,–,·,·,·,·,·
O=S(=O)(c1cccs1)N1CCCc2nc(-c3ccc(F)cc3)ccc21,–,–,·,·,·,·,·
c1ccc2c(c1)CCN(c1ncnc3c1[nH]c1ccccc13)C2,–,–,–,–,–,–,·
CC(=O)c1cccc(NC(=O)c2cnn3c(C)cc(C)nc23)c1,·,–,·,·,·,·,·
COc1ccc([C@H]2CC(=O)C=C(/C=C/c3ccccc3)C2)cc1OC,30,–,–,·,–,–,–
CC1(C(=O)Nc2ccc(F)cc2F)CCN1C(=O)CCC1CCCC1 (stereo not given),33,–,·,·,·,–,–
COc1cc(C=O)c(Br)cc1OCC(=O)NCCc1ccccc1,–,–,–,–,–,–,·
O=C1C2=C(c3ccccc31)[N+](=O)C1CCCCC1N2[O-] (stereo not given),57,–,–,–,–,–,–
COC(=O)[C@@]12C[C@@H](CC(=O)NCc3ccccc3)C(=O)N(Cc3cccc4ccccc34)C1=CCC(C)(C)C2,–,–,·,·,·,·,·
Cc1ccc(/C=N/Nc2nncc(-c3ccccc3)n2)o1,–,–,–,–,–,–,·
CCO/C=C1/C(=O)N(Cc2ccccc2)C(=O)c2ccccc21,95,–,–,–,–,–,108
O=C1c2ccccc2C(=O)c2c(/C=C/N3CCCCC3)ccnc21,30,–,–,·,?,–,52
O=C(CSc1ccc(-c2ccccn2)nn1)c1ccc(F)cc1,–,–,–,–,–,–,·
